# Cycloheximide cs: counter-screen for Shiga toxin inhibitors: cycloheximide protein synthesis inhibition. max response, %. hit rate 12% among 300,000. cell reporter, cycloheximide protein synthesis inhibition counterscreen. AID 2314; in the data active means max response mostly above about 13%, no sharp cut-off; inactive means mostly below about 14%; further: read at 38.3 µM for the half of the compounds with a filed dose; 0% is about no effect
# NS1 function inh: inhibitors of influenza NS1 protein function; Potency, µM (titrated, usually from 46.1 µM), inactives show at the top dose activity, positive = more growth; hit rate 0.4% among 270,000; AID 2326; calls by dose curve; further: potency means the concentration at half of the fitted maximal effect; actives are rising curves; nearly all actives have a fitted effect of over 50% in size
#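 Recovery from NS1-induced slow growth read by OD600 in budding yeast switched to galactose assay medium (pH 6.0, -URA) at 1:100 dilution. Compound 23 nl per well; the matching strain lacking NS1 serves as control.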
# Pf growth 48h: inhibits P. falciparum growth in the first generation, 48 h | hit rate 5.9% among 310,000 | P. falciparum luciferase growth in erythrocytes, 48 h | AID 504832 | Potency, µM (doses to about 28.7 µM), without a hit: at the highest dose activity change, negative = inhibition, usual class: inhibitors; further: potency means the concentration at half of the fitted maximal effect; on the % scale 0 is the no-effect control and ±100 the full control effect
#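 In quantitative HTS format, infected erythrocytes bearing luciferase-reporter parasites were treated for a single generation at 37 C. Luminescence after adding detection reagent served as the growth measure.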
# Shiga inhibitor: inhibitors of Shiga toxin in Vero cells | AID 2315 | inhibition, % at 38.7 µM | hit rate 9.2% among 290,000 | Vero cells, Shiga toxin protein synthesis inhibition reporter; in the data active means inhibition mostly above about 28%, no sharp cut-off; inactive means mostly below about 43%; further: 0% is about no effect
# Pf growth 96h: P. falciparum growth inhibition at 96 hours; P. falciparum luciferase reporter growth, 96 h; Potency, µM (series often up to 28.7 µM), inactives show at the top dose activity change, negative = inhibition, hits mostly inhibitors; hit rate 6.9% among 320,000; further: potency means the concentration at half of the fitted maximal effect; on the % scale 0 is the no-effect control and ±100 the full control effect
#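 Two parasite generations (96 h, 37 C, 5% CO2) of compound exposure in infected erythrocytes (0.05% parasitemia, 2% hematocrit). Luciferase-reporter P. falciparum; decreased luminescence indicates inhibited growth, aimed at apicoplast-acting delayed death.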
# Sm TGR block: S. mansoni TGR enzyme inhibition; Q962Y6; purified TGR, DTNB reduction, TNB absorbance 405 nm; Potency, µM (series often up to 114 µM), inactives show top-dose activity change, negative = inhibition, most hits filed as inhibitors; hit rate 3% among 360,000; AID 485364; further: potency means the concentration at half of the fitted maximal effect; on the % scale 0 is the no-effect control and ±100 the full control effect; nearly all actives have a fitted effect of over 60% in size
#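 First, TGR (20 nM dispensed) and NADPH were mixed with compound. Second, a 15 min room-temperature incubation followed. Third, further NADPH and then DTNB were added to start the reaction. Finally, TNB absorbance was monitored kinetically.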
# * marks the source's active call; other numbers are inactive results; u = inconclusive; x = no result given; [ ] = dose if it differs, or a comment. This is a sample that favours compounds with a hit; in the whole collection about 21% have one here. Unless noted, the call rests on the fitted dose curve; in most records, active means well fitted curve in the direction sought with a large enough effect; inconclusive means small, poorly fitted or top-dose-only effect, or another doubt; inactive means no such curve, though single readings can be large; an effect the other way counts as inactive or inconclusive.
SMILES,Cycloheximide cs,NS1 function inh,Pf growth 48h,Shiga inhibitor,Pf growth 96h,Sm TGR block
CCOC(=O)C1=C(c2ccccc2)ON(C)C1c1ccccc1 (stereo not drawn),11.5,-17.4%,-1.9%,-3.4,13.2%,-0.4%
CCOC(=O)C1(CCOc2ccccc2)CCN(Cc2cc(OC)ccc2OC)CC1,-0.7,2.6%,u,-13.8,0.0%,-10.3%
COc1cc(C(=O)Nc2ccccc2N2CCOCC2)ccc1OCC(=O)N1CCOCC1,x,x,-11.8%,x,-27.4%,-8.4%
Cc1oc2ccc(OCC(N)=O)cc2c1C(=O)OC(C)C,1.0,-1.4%,9.1%,-3.3,u,-4.5%
CC1CC=CC2C1C(=O)N(Cc1ccccc1)C2c1ccc(Br)cc1F (stereo not drawn),18.5,x,x,35.1,x,x
CCN(CC(=O)O)S(=O)(=O)c1cc(Cl)ccc1Cl,-1.8,5.3%,7.0%,-2.0,13.1µM*,-5.4%
O=[N+]([O-])c1c(NCCCO)cc(N2CCCCCC2)c2nonc12,-2.5,3.5%,-34.8%[0.00184 µM],-7.8,3.9%,11.2µM*
COc1ccccc1NC(=O)C(Cc1ccccc1)NS(=O)(=O)c1ccc2c(c1)c(=O)n(C)c(=O)n2C (stereo not drawn),x,x,x,x,x,-11.1%
CC1Oc2ccccc2N(CC(=O)Nc2ccc(F)cc2)C1=O (stereo not drawn),0.3,13.3%,-18.5%,-4.0,-20.6%,13.1%
Cc1[nH]n(-c2ccccc2)c(=O)c1C=Nc1cccc(F)c1,9.0,-1.5%,-13.5%,57.1*,-9.5%,9.5%
Cn1c(/C(C#N)=C/c2ccc(C(F)(F)F)cc2)nc2ccccc21,x,x,x,x,x,2.5%
CC(C)(C)c1cc(-c2ccccc2)n[nH]1,15.4*,-2.2%,18.5%,33.7,27.2%,1.5%
O=C(NCc1ccco1)c1cnn2c(C(F)(F)F)cc(-c3ccccc3)nc12,0.8,-2.4%,13.1µM*,9.2,-10.3%,u
O/N=C/c1cccc[n+]1CCCCCC[n+]1ccccc1/C=N/O,-2.2,9.8%,u,-10.1,u,0.0%
c1ccc(-c2cncn2-c2ccccc2)cc1,x,x,-12.9%,x,34.7%,4.7%
COc1cccc(-c2noc(-c3ccc(Br)o3)n2)c1,32.3*,-7.7%,101.1%,109.0*,33.4%,x
Cc1ccc(NC(=O)CNC(=O)c2ccco2)cc1Cl,22.2*,6.4%,25.3%,36.4,20.9%,0.0%
CN(Cc1cc(=O)n2ccsc2n1)C1CCCCC1,-1.8,-0.6%,18.3%[1.15 µM],-5.3,-24.8%,31.6µM*
CC(c1ccccc1)N(NC(=O)C(O)(c1ccccc1)c1ccccc1)C(=O)c1ccccc1 (stereo not drawn),5.5,12.3%,u,-12.7,u,93.6%
CC1(OC(=O)C2CCCC2)C(=O)C=C2C=C(c3ccsc3)OC=C2C1=O (stereo not drawn),-5.2,-27.0%,42.3%,-5.6,62.7%,44.7µM*
O=C(O)CSc1cccc[n+]1[O-],0.5,8.2%,19.0%,-7.6,21.8%,5.8%
Cc1cccc(C)c1NC(=O)c1c(O)c2ccccc2[nH]c1=O,-2.3,-3.4%,-11.3%,-5.8,15.1%,-4.1%
CC(=O)NC12CC3CC(C1)CC(C(=O)N1CCN(S(=O)(=O)c4ccc(Cl)s4)CC1)(C3)C2,6.5,-1.7%,u,17.0,u,-4.9%
Cc1cc(C)n2nc(C(=O)OCC(=O)N(Cc3ccccc3)C(C)C)nc2n1,x,x,3.4%,x,18.0%,-2.4%
CCOc1ccccc1N1CCN(C(=O)c2cccs2)CC1,-2.7,-5.4%,0.2%,x,u,9.7%
SMILES,Cycloheximide cs,NS1 function inh,Pf growth 48h,Shiga inhibitor,Pf growth 96h,Sm TGR block
NC(=O)c1nsc(C(=O)N(CC(=O)NC2CCCC2)c2cnc3ccccc3c2)c1N,-3.1,-32.8%,-20.1%,-3.1,u,-19.0%
O=C(NCc1csc(-c2cccs2)n1)c1cccc(Cl)c1,14.3*,-42.3%,46.6%,54.5,45.4%,-3.7%
COc1ccc(NC(=O)c2csnn2)cc1Cl,x,x,x,x,x,-1.2%
COCCn1c(C)cc(O)c(C(c2ccc(OC)cc2)N2CCN(c3ccccc3)CC2)c1=O (stereo not drawn),x,x,x,x,x,8.91µM*
COc1cc(O)c(C(CCN2CCCCC2)c2cc(OC)c(OC)c(OC)c2)c(OC)c1 (stereo not drawn),-2.6,1.6%,0.738µM*,-2.7,1.85µM*,-18.9%
O=C1NC(=Nc2ccccc2)S/C1=C\c1cccs1,44.6*,-6.3%,-40.9%,89.4*,45.0%,4.1%
COC(=O)N1CCN(c2ccc(C)c(C)c2)CC1,22.9*,x,46.0%,64.5,54.1%,15.2%
COc1ccccc1NC(=O)C(=O)NCCC1CCCCN1S(=O)(=O)c1ccc(F)cc1 (stereo not drawn),x,x,u,x,u,8.7%

# Screens as filed in PubChem BioAssay.
